The values below come from PubChem BioAssay AID1259240 (Keith Lab, Institute of Cancer Science, University of …, 2017).

Each structure is given as a SMILES string. A number with no mark means an inactive call. Activity calls are given as the source filed them. Rule as the data show it: active = fold change mostly below about -2 (no sharp cut-off); inactive = mostly above about -1.8.

This experiment can be described thus: modulation of TERT promoter-driven luciferase – cell-based, luciferase reporter, human, primary screen (AID 1259240). Particulars: A2780 TERT promoter luciferase reporter, 16 h; at 20 µM, fold versus average of vehicle-only wells.
On to `CC1CCCN(S(=O)(=O)c2cccc(-c3cn4cccnc4n3)c2)C1` (stereo unspecified), for which the fold change was -1.53. The same measure, in the same setting: the same measure for `Cc1nnc2ccc(N3CCC(C(N)=O)(N4CCCCC4)CC3)nn12`: -1.03.

Turning to `O=C(OCCCN=C1NS(=O)(=O)c2ccccc21)c1cccs1`, the result was active.

As for `Cc1noc(C(=O)NC(C)C)c1Cl`, the fold change is 1.11. On the same count and under the same terms, the same measure for `O=C(NCCCN1CCCC1)C(=O)Nc1ccc2nc3n(c(=O)c2c1)CCCCC3`: 1.01. `O=C(O)c1ccc(CNc2c(N3CCOCC3)c(=O)c2=O)cc1`: the fold change is 1.05. The same measure, in the same setting: the same measure for `CCCc1nc2ccccc2c2nc(N)nn12`: -2.02 (active); for `CN(CC(=O)NCc1ccco1)S(=O)(=O)c1ccc2c(c1)c(=O)n(C)c(=O)n2C`: -1.15; for `COC(=O)CSCc1nc2ccccc2[nH]c1=O`: -1.41.

With `CC(=O)Oc1ccccc1-c1nc2s/c(=C\c3cccc(Br)c3)c(=O)n2n1`, the fold change was 1.36. The same measure, in the same setting: as for `COC(=O)C1Cc2cc(OC)c(OC)cc2C(Cc2ccc(OC)c(OC)c2)=N1` (stereo unspecified), the figure is -1.78; as for `Cn1c(C(=O)N2CCC(C(=O)NCCc3c[nH]c4ccccc34)CC2)cc2sccc21`, -1.05; as for `Cc1nn(-c2cc(N3CCCCC3)ccc2N)c(=O)c2ccccc12`, -1.45. As for `CCOC(=O)CSc1nnc(-c2c[nH]c3ccccc23)n1CCOC`, the outcome was inactive. As to `CCN1CCN(C(=O)C2CCN(S(=O)(=O)c3ccc4c(c3)oc(=O)n4C)CC2)CC1`, the fold change was -1.05.

Turning to `CCc1ccc(S(=O)(=O)n2c(C)nc3ccccc32)cc1`, the fold change was -2.42 (active).

For the compound `Cc1nc(SCC(=O)N2CCCC2)c2c(=O)n(C)c(=O)n(C)c2n1`, the fold change was 1.5. Still for that read-out and setting: as for `Cc1cc(NC(=O)CSCc2nc(-c3cccc(F)c3)oc2C)no1`, the figure is 1.06.

As for `Cc1[nH]nc2c1C(c1cccs1)NC2=O` (stereo unspecified), the fold change was -1.17. Same read-out and setting: the same measure for `O=S(=O)(NCc1ccc2c(c1)OCO2)c1cccc2cccnc12`: -1.35; for `Cc1cc(Oc2ccccc2)nc(SCC(N)=O)n1`: 1.5; for `O=C1CC(c2cc3c(cc2Cl)OCO3)c2cc3c(cc2N1)OCCO3` (stereo unspecified): 1.12. Still for that read-out and setting: as for `CCOc1ccc(/C=c2\sc3nc(=O)c(Cc4ccc(Cl)cc4)nn3c2=O)cc1OC`, the figure is 1.07; as for `CCOC(=O)N1CCN(c2c(NC3CCCCCC3)c(=O)c2=O)CC1`, -1.07; as for `CCOC(=O)C1CCCN(c2c(N3CCC(C(N)=O)CC3)c(=O)c2=O)C1` (stereo unspecified), -1.23. On to `CCOC(=O)Cn1c(=O)oc2cc(S(=O)(=O)NCc3ccccn3)ccc21`, for which the fold change was 1.36.
